Screening data as filed in PubChem BioAssay.
Sampled rows, rich in hits. Any-hit rate of the full collection: about 12%.
PLK1 PBD inh: qHTS for Inhibitors of PLK1-PDB (polo-like kinase 1 - polo-box domain): Primary Screen. Serine/threonine-protein kinase PLK1 (Homo sapiens), P53350. 360,000 tested, 2.8% active. AID 720504, 2013. Plk1 PBD binding of FITC phosphopeptide, fluorescence polarization. Potency, µM, for inactives: max response, negative = inhibition, usual class: inhibitors; further: potency means the concentration at half of the fitted maximal effect; series mostly up to about 57 µM; on the % scale 0 is the no-effect control and ±100 the full control effect; nearly all actives have a fitted effect of over 65% in size
Target sequence (P53350 whole entry, looked up, the tested form may be a part): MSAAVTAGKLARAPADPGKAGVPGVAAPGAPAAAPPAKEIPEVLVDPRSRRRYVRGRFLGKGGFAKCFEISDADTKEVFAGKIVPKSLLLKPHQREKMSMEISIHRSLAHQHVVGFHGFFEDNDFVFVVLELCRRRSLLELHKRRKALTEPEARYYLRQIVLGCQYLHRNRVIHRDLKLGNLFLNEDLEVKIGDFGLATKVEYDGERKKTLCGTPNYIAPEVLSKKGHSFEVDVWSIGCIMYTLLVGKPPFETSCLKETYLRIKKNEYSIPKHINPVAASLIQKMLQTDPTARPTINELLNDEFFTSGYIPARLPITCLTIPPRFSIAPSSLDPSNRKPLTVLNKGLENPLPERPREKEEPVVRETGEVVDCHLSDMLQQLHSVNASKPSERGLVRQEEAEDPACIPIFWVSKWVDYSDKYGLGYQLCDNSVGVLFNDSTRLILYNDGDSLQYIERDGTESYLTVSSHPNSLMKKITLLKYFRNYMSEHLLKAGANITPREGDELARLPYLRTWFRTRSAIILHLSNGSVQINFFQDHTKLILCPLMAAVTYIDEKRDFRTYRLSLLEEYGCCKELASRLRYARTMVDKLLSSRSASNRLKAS
BAZ2B block: qHTS Assay for Inhibitors of BAZ2B | AID 504333, 2011 | 360,000 tested, 4.4% active | Potency, µM (doses to about 114 µM), without a hit: at the top dose activity change, negative = inhibition, usual class: inhibitors | Bromodomain adjacent to zinc finger domain protein 2B (Homo sapiens), Q9UIF8 | AlphaScreen BAZ2B-H3K14Ac peptide displacement; further: potency means the concentration at half of the fitted maximal effect; on the % scale 0 is the no-effect control and ±100 the full control effect; nearly all actives have a fitted effect of over 60% in size
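AlphaScreen displacement: compounds (up to 110uM) incubated 30 min at room temperature with a preformed 50 nM BAZ2B/50 nM biotinylated H3K14Ac peptide complex in PBS pH 7.4 with Tween-20. Donor and acceptor beads at 10 ug/mL final added, 20 min light-protected before reading.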
G9a inh: qHTS Assay for Inhibitors of Histone Lysine Methyltransferase G9a; Histone-lysine N-methyltransferase EHMT2 (Homo sapiens), Q96KQ7; G9a H3K9 monomethylation, AlphaScreen, 2 h; Potency, µM (series often up to 102 µM), without a hit: at the top dose activity, negative = inhibition, most hits filed as inhibitors; 350,000 tested, 8.8% active; AID 504332, 2011; further: potency means the concentration at half of the fitted maximal effect; on the % scale 0 is the no-effect control and ±100 the full control effect; nearly all actives have a fitted effect of over 75% in size
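Methyltransferase reactions run at room temperature for 2 h (20 nM enzyme, 500 nM biotin-H3K9 peptide, 20 uM SAM) after a 15 min compound preincubation; product detected by AlphaScreen beads and anti-H3K9me1 antibody.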
JMJD2A Tudor: qHTS Assay for Inhibitors of JMJD2A-Tudor Domain; AlphaScreen JMJD2A-Tudor / H3K4me3 peptide binding; Potency, µM (highest dose often 114 µM), without a hit: at the top dose activity change, negative = inhibition, usual class: inhibitors; 390,000 tested, 4.4% active; AID 504339, 2011; further: potency means the concentration at half of the fitted maximal effect; on the % scale 0 is the no-effect control and ±100 the full control effect; nearly all actives have a fitted effect of over 50% in size
HP1b chromo inh: HTS for Inhibitors of HP1-beta Chromodomain Interactions with Methylated Histone Tails | Chromobox protein homolog 1 (Homo sapiens), P83916 | AlphaScreen HP1-beta / biotin-H3K9me3 peptide binding | Potency, µM (doses to about 114 µM), for the others: at the highest dose activity change, negative = inhibition, actives largely listed as inhibitors | 390,000 tested, 0.56% active; further: potency means the concentration at half of the fitted maximal effect; nearly all actives have a fitted effect of over 70% in size
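AlphaScreen: HP1-beta (50 nM) preformed 30 min with biotin-H3(1-18)K9me3 peptide (50 nM) in PBS pH 7.4, 0.01% Tween-20. Compound added for 30 min at RT, then streptavidin donor/nickel chelate acceptor beads (10 ug/mL) for 30 min.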
Sfp PPTase inh: qHTS Assay for Inhibitors of Bacillus subtilis Sfp phosphopantetheinyl transferase (PPTase); Potency, µM, for inactives: largest response in the series, negative = inhibition, usual class: inhibitors; 4'-phosphopantetheinyl transferase ffp (Bacillus subtilis), Q9F4F7; 310,000 tested, 3.5% active; Biochemical Sfp PPTase activity, qHTS;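 further: the enzyme is Sfp with the accession as filed and its product quenches rhodamine fluorescence; potency means the concentration at half of the fitted maximal effect; 0% = enzyme reaction without inhibitor and -100% = no enzyme wells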
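Compounds were incubated with enzyme (final 15 nM) for 15 min at room temperature before substrate addition started the reaction. Fluorescence at 525 nm excitation, 598 nm emission was recorded immediately and after 30 minutes.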
Sfp PPTase conf: Confirmation qHTS Assay for Inhibitors of Bacillus subtilis Sfp phosphopantetheinyl transferase (PPTase); shares compounds with Sfp PPTase inh; Sfp PPTase enzymatic assay, qHTS titration; Potency, µM (doses to about 114 µM), for the others: at the top dose activity change, negative = inhibition, actives largely listed as inhibitors; 380 tested, 79% active; AID 2701, 2010;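 further: potency means the concentration at half of the fitted maximal effect; plate controls were uninhibited Sfp reaction for no effect and no enzyme control for full effect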
Sfp PPTase gel: Gel-Based Assay for Inhibitors of Bacillus subtilis Sfp phosphopantetheinyl transferase (PPTase) | purified Sfp, gel-based phosphopantetheinylation read-out | 210 tested, 20% active | Potency, µM, hits mostly inhibitors | shares compounds with Sfp PPTase inh | AID 2707, 2010;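 active means potency below 100 µM; inconclusive means dose-dependent response but potency above 100 µM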;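 further: band intensities scaled against SCH202676 control wells before curve fitting; potency is an IC50 for inhibitors of Sfp transfer activity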
An asterisk follows results filed as active; i = inactive; ? = inconclusive; / = not tested or not shown; ! = a repeat was not active; [ ] = another dose, or the depositor's remark. Unless noted, the call rests on the fitted dose curve; in most records, active means well fitted curve in the direction sought with a large enough effect; inconclusive means small, poorly fitted or top-dose-only effect, or another doubt; inactive means no such curve, though single readings can be large; an effect the other way counts as inactive or inconclusive.

SMILES	PLK1 PBD inh	BAZ2B block	G9a inh	JMJD2A Tudor	HP1b chromo inh	Sfp PPTase inh	Sfp PPTase conf	Sfp PPTase gel
c1ccc(-c2ccc(-c3nc(-c4ccccn4)no3)cc2)cc1	0%	11%	8%[12.7 µM]	-2%	77%	40µM*	53µM*	i
CC(C)(C)OC(=O)NNC(=O)Nc1ccccc1C(F)(F)F	-6%	-3%	0%	-7%	20%	1%	/	/
O=C(Nc1cccc(Br)c1)C1CCCC1	-1%	/	/	8%	58%	/	/	/
COc1cc(OC)cc(-c2nc3n(n2)C(c2ccccc2)C(C(N)=O)=C(C)N3)c1 (stereo unspecified)	/	-2%	21%[59 µM]	-7%	29%	/	/	/
O=C(c1ccccc1)N1CCN(C(=S)NCc2ccco2)CC1	-11%	/	-24%	-1%	9%	35µM*	33µM*	?
O=C(O)c1cc(=O)c2c3nc4ccccc4oc-3cc(=O)c2[nH]1	/	/	?	/	/	45µM*	53µM*	/
CC1(C)Cc2c(sc3ncnc(N)c23)CO1	-6%	-5%	-7%[59 µM]	-8%	13%	16%	/	/
CCC1CCc2c(sc(NC(=O)c3cnccn3)c2C(N)=O)C1 (stereo unspecified)	3µM*	-36%	3.5µM*	?	?	10µM*	8.3µM*	/
CC1CCCN(CCCNC(=O)c2cc(Sc3ccc(F)cc3)nc3ccccc23)C1 (stereo unspecified)	/	-5%	-6%[59 µM]	-19%	11%	/	/	/
Cc1c(Cl)cccc1NC(CC(=O)c1ccccc1)C(=O)O (stereo unspecified)	-12%	-19%	?	-21%	19%	7.9µM*	11µM*	i
CCC1CC2(C)NC(=O)c3c(sc4c3CC(C)(C)OC4)N2C1=O (stereo unspecified)	12µM*	-24%	32µM*	-32%	?	16µM*	19µM*	/
O=C(Nc1ccc(Br)cc1)c1cccc(S(=O)(=O)Nc2ccc(Br)cc2)c1	/	/	/	/	/	15%	/	/
Cc1cc(C)nc(SCNC(=O)c2ccccc2)n1	-22%	-13%	10µM*	?	45%	7.9µM*	53µM*	i
CCOc1ccccc1NC(c1nnc(-c2ccccc2)o1)c1ccc(F)cc1Cl (stereo unspecified)	/	-14%	-4%[59 µM]	-13%	29%	/	/	/
Clc1ccc(C[n+]2csc3ccccc32)cc1	27µM*	50µM*	?	50µM*	23%	4µM*	8.3µM*	2.1µM*
CN(C)S(=O)(=O)c1cc(NC(=O)CN2CCNC(=O)C2)ccc1Cl	-10%	2%	11%[59 µM]	-10%	24%	1%	/	/
Cc1cc(NC(=O)NC2CCCN2S(=O)(=O)c2ccc(Cl)cc2)no1 (stereo unspecified)	-17%	-4%	6%	-12%	12%	13%	/	/
CCC1(C)Cc2[nH]c(=O)c(C#N)cc2CO1 (stereo unspecified)	-12%	11%	-32%	0%	-6%	11%	/	/
Cc1nc2sc3c(c2c(=O)o1)CCC3	-15%	-27%	?	-16%	26%	16µM*	?	?
CNC(=O)c1ccc2nc(-c3cccc(C)c3)c(-c3cccc(C)c3)nc2c1	/	/	/	-21%[57.1 µM]	5%[57 µM]	/	/	/
O=C(CC(Nc1ccccc1Cl)C(=O)O)c1ccccc1 (stereo unspecified)	-25%	-34%	?	-14%	27%	4µM*	13µM*	?
CCOC(=O)c1c(N)nn(C(=O)C(C)(C)C)c1-c1ccccc1	0%	4%	?	-10%	43%	22%	/	/
O=C(/C=C/c1ccccc1)Nc1cccc(S(=O)(=O)Nc2ccccc2F)c1	1.2µM*	45µM*	1.6µM*	45µM*	?	4µM*	3.7µM*	/
O=C(O)c1ccnc(SCC(=O)c2ccccc2)c1	-11%	-14%	22µM*	8%	57%	3.5µM*	53µM*	/
On1c2c(c3c4nonc4ccc31)CCCC2	/	?	?	/	/	45µM*	66µM*	/
SMILES	PLK1 PBD inh	BAZ2B block	G9a inh	JMJD2A Tudor	HP1b chromo inh	Sfp PPTase inh	Sfp PPTase conf	Sfp PPTase gel
C[C@@]12C(=O)N(CC3CC3)CC(=O)N1[C@H](C1CC1)[C@@H]1C(=O)N(c3ccccc3)C(=O)[C@@H]12	2%	0%	-17%	-1%	45%	15%	/	/
CCOc1ccc(CNC(=O)C2CCN(S(=O)(=O)c3ccc4c(ccn4C)c3)CC2)cc1	/	-4%	-3%[59 µM]	-16%	18%[57 µM]	/	/	/
COc1ccc2[nH]c(S(=O)Cc3ncc(C)c(OC)c3C)nc2n1 (stereo unspecified)	/	/	?	/	/	45µM*	19µM*	/
CC(C)CNC(=O)CC(=O)N/N=C/c1ccc(F)cc1	-4%	2%	9%	-6%	35%	?	/	/
Nc1cc(-c2ccncc2)c[nH]c1=O	30µM*	-12%	45µM*!	-33%	13%	6.3µM*!	13µM*	?
COC(=O)c1c(NC(=O)COC(=O)c2ccc(Cl)cc2[N+](=O)[O-])sc2c1CCCCC2	1%	-12%	8%[59 µM]	-14%	21%	10µM*	?	/
O=C(CSc1n[nH]c(-c2ccccc2O)n1)N1CCOCC1	-8%	?	26%	-4%	26%	3.5µM*	15%	i
Cc1ccc(NC(=O)CN2C(=O)c3ccccc3Sc3ncccc32)c(C)c1	/	-23%	-41%[59 µM]	-21%	1%	/	/	/
CN(C)NC(=S)NC(=O)C12CC3CC(CC(C3)C1)C2	-11%	?	-42%	?	10%	?	/	/
OCCn1c(CSc2nnc(-c3ccco3)n2-c2ccccc2)nc2ccc(Cl)cc21	-19%	-5%	?	?	30%	4µM*	12µM*	i
CCC(C)C(NC(=O)c1ccccc1)C(=O)Nc1ccc(S(=O)(=O)Nc2cc(C)nc(C)n2)cc1 (stereo unspecified)	-16%	10%	?	-6%	20%	/	/	/
O=C(COC(=O)C(Cc1ccccc1)NC(=O)c1ccccc1)c1ccccc1 (stereo unspecified)	-20%	11%	-7%[59 µM]	-4%	27%	1%	/	/
